In PubChem BioAssay (Tox21) one finds Potency, outcome and activity change, positive = activation data, which are given here for eight compounds.

Assay [1] can be described thus: qHTS assay to identify small molecule antagonists of the estrogen related receptor (ERR) signaling pathway from Tox21 library - cell viability counter screen (AID 1224834). Also: nearly all actives have a fitted effect of over 30% in size. In outline:
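Viability readout (CellTiter-Fluor fluorescence, 30 min at 37 C) multiplexed with the ERR assay; cells treated 17.5 h at 37 C with compounds delivered in DMSO.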
Background: qHTS replaces the single test concentration by a dilution series.

The target in assay [2] is Luciferin 4-monooxygenase (Photinus pyralis) (UniProt P08659). Put plainly: qHTS assay to identify small molecule inhibitors of firefly luciferase (AID 1224835). Also: nearly all actives have a fitted effect of over 25% in size. In outline:
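Biochemical qHTS: compounds run as interplate titrations against purified firefly enzyme, with D-luciferin and ATP each at its KM concentration. Light output recorded by CCD imaging.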

Assay [3] in a line: qHTS assay to identify small molecule agonists of the constitutive androstane receptor (CAR) signaling pathway - cell viability counter screen (AID 1224836). Also: nearly all actives have a fitted effect of over 45% in size. The gist of the method:
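HepG2-CYP2B6-hCAR, 2500 cells/well, 4 h pre-incubation; cpd 15 conc + PK11195 0.75 uM final; 23 h, 37 C/5% CO2; CellTiter-Fluor, fluorescence.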

Assay [4] can be described thus: qHTS assay to identify small molecule antagonists of the constitutive androstane receptor (CAR) signaling pathway - cell viability counter screen (AID 1224837). Also: nearly all actives have a fitted effect of over 45% in size. In outline: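 Fluorescence from CellTiter-Fluor served as the viability signal. Human hepatoma HepG2 cells stably bearing hCAR and CYP2B6-2.2kb received compound plus CITCO (50 nM final) for 23 hr.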
Assay [5] has as its target Nuclear receptor subfamily 1 group I member 3 (Homo sapiens) (UniProt Q14994). Put plainly: qHTS assay to identify small molecule antagonists of the constitutive androstane receptor (CAR) signaling pathway (AID 1224838).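 Also: HepG2 cells stably expressing hCAR with CYP2B6 luciferase reporter stimulated by CITCO; nearly all actives have a fitted effect of over 40% in size.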 In outline:
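Quantitative HTS in double-stable HepG2-CYP2B6-hCAR cells. After 4 h plating, cells get compound (15 concentrations) and CITCO at 50 nM final, incubate 24 h at 37 C, then ONE-Glo luminescence is read.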

Assay [6] shares this target. Briefly: qHTS assay to identify small molecule agonists of the constitutive androstane receptor (CAR) signaling pathway (AID 1224839). Also: nearly all actives have a fitted effect of over 15% in size. Also: potency is read from the fitted curve at half-maximal effect.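 As to activation: HepG2 cells stably carrying human CAR and a CYP2B6 luciferase reporter.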 The gist of the method:
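HepG2-CYP2B6-hCAR cells, 2500/well, 4 h pre-incubation; compounds 15 conc.; PK11195 0.75 uM final; 24 h, 37 C/5% CO2; ONE-Glo luciferase read.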

Assay [7] can be described thus: qHTS assay to identify small molecule antagonists of the estrogen related receptor signaling pathway with the pleiotropic PPARgamma coactivator (PGC) from Tox21 10K library - cell viability counter screen (AID 1224840; active = well fitted cell-killing curve with a large enough effect in the repeat runs, not every such curve was filed as active; also: nearly all actives have a fitted effect of over 40% in size). The gist of the method:
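Compounds in DMSO, alongside positive and negative controls, were pinned onto PGC/ERR cells (2,000 per well). Exposure lasted 17.5 hours at 37 C, followed by a 30-minute CellTiter-Fluor incubation and fluorescence reading.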

Assay [8] can be described thus: qHTS assay to identify small molecule antagonists of the estrogen related receptor signaling pathway with the pleiotropic PPARgamma coactivator (PGC) from Tox21 10K library (AID 1224841; call rule not given here; also: actives are mostly falling curves and most rising ones were filed inactive; nearly all actives have a fitted effect of over 50% in size; also: potency is read from the fitted curve at half-maximal effect). The gist of the method:
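Compound exposure ran 18 hours at 37 C in PGC/ERR cells (2,000/well) that had first rested 6 hours in a 37 C/5% CO2 incubator. Luciferase activity was then detected with One-Glo after a 30-minute room-temperature step.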

Assay [9] can be described thus: qHTS assay to identify small molecule agonists of the estrogen related receptor signaling pathway with the pleiotropic PPARgamma coactivator (PGC) from Tox21 10K library (AID 1224842). Also: nearly all actives have a fitted effect of over 15% in size. The gist of the method: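 PGC/ERR reporter cell line, 2,000 cells per well, incubated 6 h at 37 C before 23 nL compound in DMSO was added. After 18 h at 37 C, One-Glo luminescence read following 30 min at room temperature.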

Assay [10] concerns the target Thyrotropin receptor (Homo sapiens) (UniProt P16473). Briefly: qHTS assay to identify small molecule agonists of the thyroid stimulating hormone receptor (TSHR) signaling pathway (AID 1224843; calls by dose curve; also: nearly all actives have a fitted effect of over 45% in size; also: potency is read from the fitted curve at half-maximal effect). In outline: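 Steps: seed 800 TSHR-HEK293 cells per well; add test compound and hold 30 min at ambient temperature; dispense cAMP-d2 then anti-cAMP cryptate; incubate 1 h at ambient; measure fluorescence intensity.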

The nature of assay [11]: qHTS assay to identify small molecule agonists of the hypoxia (HIF-1) signaling pathway - cell viability counter screen (AID 1224844; calls by dose curve; also: nearly all actives have a fitted effect of over 50% in size; also: potency is read from the fitted curve at half-maximal effect). In outline: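 Luminescent ATP content (CellTiter-Glo, 30 min, room temperature) served as the viability measure in HRE-bla ME-180 cells exposed to compounds for 17 hrs in low-serum medium (0.5% dialyzed FBS).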
The nature of assay [12]: qHTS assay to identify small molecule agonists of H2AX (AID 1224845; active = well fitted activation curve with a large enough effect in the signal ratio in the repeat runs, not every such curve was filed as active; the % refers to the signal ratio). In outline:
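Wild-type CHO-K1 cells, plated overnight, exposed 3hr at 37C to 15 concentrations (0.76% DMSO final). Lysed, then HTRF anti-pH2AX (S139) cryptate and anti-H2AX-d2 antibodies, 24 hr room temperature; 665/620 nm emission read.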

A short description of assay [13]: qHTS assay to identify small molecule agonists of H2AX - cell viability counter screen (AID 1224847; calls by dose curve; also: top concentration of the series differs between compounds; nearly all actives have a fitted effect of over 30% in size). The gist of the method:
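Cells plated first: CHO-K1, 1000 per well in 10% FBS medium, incubated overnight at 37C. Then 15-point compound titration added (final DMSO 0.76%) for 3 hr. Finally CellTiter-Glo added and luminescence read.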

The nature of assay [14]: qHTS assay to identify small molecule agonists of the estrogen related receptor (ERR) signaling pathway from Tox21 library (AID 1224849; calls by dose curve; also: nearly all actives have a fitted effect of over 15% in size). The settings on record: ERR reporter cell line, ONE-Glo luciferase, 18 h; at 92.4 µM (top of the series) unless noted. In outline: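 We plated ERR reporter cells, waited 6 h, added compounds in DMSO by pin tool and incubated them 18 h at 37 C. ONE-Glo was then added and luminescence read after 30 min.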

Assay [15] in a line: qHTS RealTime-Glo MT Cell Viability Assay in HepG2 cells - 24 hour (AID 1224867). Also: nearly all actives have a fitted effect of over 50% in size. In outline:
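HepG2 suspension premixed with RealTime-Glo reagents is plated at 600 cells per well and left 5 h at 37 C/5% CO2. Compounds in DMSO then go in, and bioluminescence reflecting viable cell number is recorded over 40 h.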

Assay [16] can be described thus: qHTS RealTime-Glo MT Cell Viability Assay in HEK293 cells - 32 hour (AID 1224868). Also: top concentration of the series differs between compounds; nearly all actives have a fitted effect of over 50% in size. The gist of the method: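 Reads taken at 0, 8, 16, 24, 32 and 40 h from the same wells. HEK293 cells (600/well) carried RealTime-Glo reagents from seeding, with compound added after a 5 h settle at 37 C.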
The nature of assay [17]: qHTS RealTime-Glo MT Cell Viability Assay in HepG2 cells - 40 hour (AID 1224870). Also: nearly all actives have a fitted effect of over 50% in size. In outline: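 HepG2 cells (600/well) mixed with RealTime-Glo MT reagent, settled 5 h at 37 C/5% CO2 before compound addition. Nonlytic NanoLuc luminescence from viable-cell prosubstrate reduction read repeatedly during 40 h treatment at 37 C.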
A short description of assay [18]: qHTS assay to identify small molecule agonists of the hypoxia (HIF-1) signaling pathway (AID 1224846; active = well fitted activation curve with a large enough effect in the signal ratio in the repeat runs, not every such curve was filed as active; the % refers to the signal ratio). In outline: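 Measured by blue/green FRET after loading CCF4-AM: beta-lactamase expressed from a hypoxia response element in ME-180 cells. Test agents were delivered in DMSO and left 17 hrs; cells had been plated 5 hrs earlier in low-serum (0.5% dialyzed FBS) medium.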

The nature of assay [19]: A CellTox Green Cytotoxicity Assay to monitor cytotoxicity in HEK293 cells - 0 hour (AID 1224869). Also: nearly all actives have a fitted effect of over 50% in size. The gist of the method: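 Each value comes from one timepoint of a single continuous run in which HEK293 cells with CellTox Green were exposed to compound for up to 40 h at 37 C, dye fluorescence rising with cell death.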
The nature of assay [20]: qHTS assay to identify small molecule antagonists of the estrogen related receptor (ERR) signaling pathway from Tox21 library (AID 1224848). Also: nearly all actives have a fitted effect of over 50% in size. The gist of the method:
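Luminescent reporter read-out (ONE-Glo) from NTP's ERR cell line after 18 h treatment at 37 C with DMSO-dissolved Tox21 compounds; cells pre-plated 6 h beforehand at 2,000 per well.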

SMILES strings stand for the structures. Values without a mark were called inactive. Inconclusive results are not listed. The source made the active and inactive calls. Unless noted, calls follow the shape of the dose curve; as a rule, active = well fitted curve in the direction sought with a large enough effect in the repeat runs; inconclusive = weak or mixed curves; inactive = no such curve, though single readings can be large; an effect the other way counts as inactive or inconclusive.
% is scaled to controls: 0 for no effect and ±100 for the full control effect.

Chain of Luciferin 4-monooxygenase (Photinus pyralis) (P08659 whole entry, looked up): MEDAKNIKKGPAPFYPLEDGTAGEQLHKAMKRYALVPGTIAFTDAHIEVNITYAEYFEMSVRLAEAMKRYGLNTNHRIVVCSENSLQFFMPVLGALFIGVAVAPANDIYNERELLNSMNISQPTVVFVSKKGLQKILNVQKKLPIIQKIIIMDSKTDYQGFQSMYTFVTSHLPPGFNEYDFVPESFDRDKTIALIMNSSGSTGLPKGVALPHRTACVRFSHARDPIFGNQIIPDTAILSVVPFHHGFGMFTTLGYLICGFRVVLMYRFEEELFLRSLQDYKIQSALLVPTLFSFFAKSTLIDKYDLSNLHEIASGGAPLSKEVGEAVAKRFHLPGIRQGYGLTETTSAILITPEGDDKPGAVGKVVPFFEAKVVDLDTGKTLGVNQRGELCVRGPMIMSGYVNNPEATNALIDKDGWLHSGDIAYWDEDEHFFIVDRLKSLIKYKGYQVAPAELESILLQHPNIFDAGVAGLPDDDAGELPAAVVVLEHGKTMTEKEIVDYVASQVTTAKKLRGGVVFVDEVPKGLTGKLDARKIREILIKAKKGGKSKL
Chain of Thyrotropin receptor (Homo sapiens) (P16473 whole entry, looked up): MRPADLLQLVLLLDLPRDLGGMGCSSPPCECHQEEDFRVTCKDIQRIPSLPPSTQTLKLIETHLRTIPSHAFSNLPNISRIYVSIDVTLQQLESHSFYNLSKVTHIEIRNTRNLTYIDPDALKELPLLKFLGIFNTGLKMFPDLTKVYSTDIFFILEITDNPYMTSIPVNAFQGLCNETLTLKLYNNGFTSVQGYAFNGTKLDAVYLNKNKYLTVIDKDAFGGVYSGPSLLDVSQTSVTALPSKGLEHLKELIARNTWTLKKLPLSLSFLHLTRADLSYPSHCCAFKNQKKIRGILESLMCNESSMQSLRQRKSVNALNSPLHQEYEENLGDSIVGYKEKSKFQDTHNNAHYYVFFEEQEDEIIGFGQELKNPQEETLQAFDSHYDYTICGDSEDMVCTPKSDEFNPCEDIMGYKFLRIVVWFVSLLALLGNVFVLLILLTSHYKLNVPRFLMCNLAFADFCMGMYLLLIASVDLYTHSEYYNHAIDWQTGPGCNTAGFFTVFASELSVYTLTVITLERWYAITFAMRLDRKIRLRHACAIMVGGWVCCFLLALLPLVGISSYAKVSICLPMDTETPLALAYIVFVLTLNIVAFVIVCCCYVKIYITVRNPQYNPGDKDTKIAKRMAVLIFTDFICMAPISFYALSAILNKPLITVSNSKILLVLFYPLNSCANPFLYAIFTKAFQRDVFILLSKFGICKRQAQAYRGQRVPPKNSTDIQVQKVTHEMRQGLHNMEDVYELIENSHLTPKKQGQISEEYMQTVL
Chain of Nuclear receptor subfamily 1 group I member 3 (Homo sapiens) (Q14994 whole entry, looked up): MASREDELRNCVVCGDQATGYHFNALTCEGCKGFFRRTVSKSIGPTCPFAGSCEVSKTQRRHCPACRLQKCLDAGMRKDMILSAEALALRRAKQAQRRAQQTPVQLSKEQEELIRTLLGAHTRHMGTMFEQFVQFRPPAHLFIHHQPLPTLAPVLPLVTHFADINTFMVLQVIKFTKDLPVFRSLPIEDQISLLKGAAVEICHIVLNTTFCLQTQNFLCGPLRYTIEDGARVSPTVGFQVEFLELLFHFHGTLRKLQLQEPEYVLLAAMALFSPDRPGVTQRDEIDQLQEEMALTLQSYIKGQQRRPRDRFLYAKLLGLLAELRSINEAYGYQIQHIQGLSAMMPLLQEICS

Take `CC(Oc1ccc(Oc2ncc(C(F)(F)F)cc2Cl)cc1)C(=O)O` (stereo not given): the Potency entry in assay [1], in assay [2], in assay [3], in [4], in [5] and in assay [6] was “inactive” in each case. Also, the Potency entry in assay [7], in assay [10], in [12], in assay [13], in assay [15] and in assay [16] was “inactive” throughout. In assay [17], the Potency result was “inactive”. Also, the Potency is 27.3 µM (active) in assay [8] and 15.5 µM (active) in assay [11]. In addition, in assay [9], the compound was classed as inactive. For the same compound, the activity change, positive = activation in assay [14] is -29.5%.

For the compound `CCC(=O)c1ccccc1`, the Potency entry in [1], in [2], in assay [3], in assay [4], in [5] and in [6] was “inactive” throughout. Also, the Potency entry in assay [7], in [10], in assay [11], in assay [12], in assay [13] and in assay [15] was “inactive” throughout. Also, the Potency result in [16], in assay [19] and in [17] was “inactive” in each case. In addition, the compound was classed as inactive in [18].

For `CCOP(=O)(OCC)OP(=O)(OCC)OCC`, the Potency result in assay [1], in [2], in assay [3], in assay [4], in assay [5] and in assay [6] was “inactive” each time. In addition, the Potency entry in assay [7], in [10], in assay [11], in assay [12], in assay [13] and in assay [15] was “inactive” throughout. The Potency result in [16], in [19] and in [17] was “inactive” in each case. Besides, in assay [18], the call was inactive.

For the compound `CSc1ccc(C(=O)C(C)(C)N2CCOCC2)cc1`, the Potency entry in [1], in [2], in [3], in [4], in [5] and in assay [7] was “inactive” in each case. The Potency result in [11], in assay [12], in assay [13], in assay [15], in assay [19] and in [17] was “inactive” each time. In addition, the Potency was 30.6 µM (active) in [6] and 2.73 µM (active) in assay [10]. The outcome in [9] was inactive. Further, in assay [14], the activity change, positive = activation is -13.8%.

Turning to `CCCCC(=O)Cl`, the Potency entry in assay [1], in [2], in [3], in assay [4], in assay [5] and in assay [6] was “inactive” throughout. Besides, the Potency entry in assay [7], in assay [8], in [10], in assay [11], in assay [12] and in assay [13] was “inactive” each time. Besides, the Potency result in assay [20], in assay [15], in assay [16], in assay [19] and in assay [17] was “inactive” each time. Also, the call in assay [9] and in [18] was inactive. Moreover, the activity change, positive = activation in assay [14] was -5.15%.

Turning to `[As]#[In]`, the Potency entry in assay [1], in assay [2], in [3], in assay [4], in [5] and in assay [6] was “inactive” each time. The Potency entry in assay [7], in [8], in [10], in assay [11], in assay [12] and in assay [13] was “inactive” each time. The Potency result in assay [20], in assay [15], in [19] and in assay [17] was “inactive” throughout. For the same compound, the compound was classed as inactive in [9] and in assay [18]. Moreover, in assay [14], the activity change, positive = activation is 0.493%.

Turning to `C#CCN1C(=O)COc2cc(F)c(N3C(=O)C4=C(CCCC4)C3=O)cc21`, the Potency entry in [1], in assay [2], in assay [3], in [4], in assay [5] and in [7] was “inactive” each time. Also, the Potency result in assay [10], in [11], in assay [12], in assay [13], in [15] and in [16] was “inactive” throughout. The Potency entry in assay [19] and in [17] was “inactive” each time. Besides, the Potency in assay [6] is 48.6 µM (active). Moreover, the compound was called inactive in assay [9] and in assay [18]. In addition, the activity change, positive = activation in assay [14] is -22.6%.

For the compound `CC(=O)C(Cl)Cl`, the Potency result in assay [1], in assay [2], in [3], in assay [4], in assay [5] and in assay [6] was “inactive” throughout. Further, the Potency entry in [7], in [8], in assay [10], in assay [11], in assay [12] and in assay [13] was “inactive” throughout. For the same compound, the Potency entry in [15], in assay [16], in assay [19] and in [17] was “inactive” each time. For the same compound, the result in assay [9] was inactive. Moreover, the activity change, positive = activation in [14] was 4.96%.
